Test results as given in PubChem BioAssay (EPA / NIEHS).
Records with an inconclusive call do not appear. Active and inactive are the calls of the source. The calls were made as follows, unless noted: active = hit-call score of the fitted dose curve at least 0.9, where 1 is the maximum; inactive = score below 0.9.

Experiments:
[1] = ACEA_ER_80hr: ACEA Biosciences xCELLigence Real-Time Cell Analysis on Estrogen Receptor Agonism for Proliferation (AID 2282667; active = hit-call score of the fitted dose curve at least 0.9, where 1 is the maximum); conditions: T47D proliferation, impedance (xCELLigence), 80 h
In short: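 Real-time impedance growth kinetics of human T-47D breast cells read 80 h after dosing, gain-of-signal fitted relative to DMSO. Compounds: 1:4 serial series, top final concentration 100 uM, n = 2.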

[2] = ATG_CRE_CIS: Attagene CIS-FACTORIAL HepG2 Assay for human cAMP Responsive Element (CRE) binding protein 3 (AID 2282926); conditions: HepG2 CRE cis-reporter, Attagene multiplexed mRNA; actives raise or lower the signal
In short: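 Multiplexed transcription-unit reporters transfected into HepG2; 24 h dosing; RT-PCR/capillary electrophoresis fluorescence read-out; bidirectional fit vs DMSO.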

[3] = target: CCAAT/enhancer-binding protein beta (Homo sapiens) (UniProt P17676); assay: ATG_C_EBP_CIS: Attagene CIS-FACTORIAL HepG2 Assay for human CCAAT/Enhancer Binding Protein (C/EBP) beta (AID 2282927); conditions: HepG2 Attagene cis-factorial transcription factor reporter; actives raise or lower the signal
In short: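 Endogenous C/EBPb-driven reporter transcripts measured in transfected human HepG2 cells at 24 h via RT-PCR and capillary electrophoresis of labelled fragments. Activity fitted in both directions relative to DMSO baseline.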

[4] = ATG_CMV_CIS: Attagene CIS-FACTORIAL HepG2 Assay for human CMV (Internal Marker) (AID 2282928); conditions: HepG2 CMV promoter reporter, transcription factor profiling; actives raise or lower the signal;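 also: endpoint acts as a background internal control marker rather than a target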
In short: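 After transient transfection of HepG2 with reporter transcription units driven by cis-regulatory promoters, cells receive test chemical for 24 h. Labeled reporter amplicons, digested with HpaI, are sized and quantified by capillary electrophoresis against DMSO.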

[5] = ATG_DR4_LXR_CIS: Attagene CIS-FACTORIAL HepG2 Assay for human Liver X Receptor (LXR), DR4 submotif (AID 2282929); conditions: HepG2 Attagene DR4 cis-reporter, mRNA transcription; actives raise or lower the signal
In short: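 Transiently transfected HepG2 liver cells; cis-regulated reporters; 24 h dosing. RT-PCR plus CE read-out of reporter mRNA. DMSO baseline, bidirectional curve fitting.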

[6] = target: Aryl hydrocarbon receptor (Homo sapiens) (UniProt P35869); assay: ATG_Ahr_CIS: Attagene CIS-FACTORIAL HepG2 Assay for human Aryl Hydrocarbon Receptor (Ahr) (AID 2282930); conditions: HepG2 AhR cis-factorial reporter transcription; actives raise or lower the signal
In short: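 Reporter mRNA levels, quantified by RT-PCR and fluorescent capillary electrophoresis, reflect endogenous AhR transcriptional activity in HepG2 cells carrying transfected cis-promoter reporter constructs. Readout at 24 h post-dose; gain or loss fitted against DMSO baseline.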

[7] = ATG_AP_1_CIS: Attagene CIS-FACTORIAL HepG2 Assay for human Activator Protein 1 (AP-1) (AID 2282931); conditions: HepG2 Attagene cis-factorial AP-1 reporter mRNA; actives raise or lower the signal
In short: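 We transfected HepG2 cells transiently with a set of cis-regulated reporter transcription units, dosed them for 24 h, and quantified reporter mRNA via RT-PCR and capillary electrophoresis, scoring gain or loss of signal relative to DMSO.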

[8] = ATG_AP_2_CIS: Attagene CIS-FACTORIAL HepG2 Assay for human Activator Protein 2 (AP-2) (AID 2282932); conditions: HepG2 AP-2 cis-reporter, Attagene transcription factor profiling; actives raise or lower the signal
In short: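 Step one: transient transfection of HepG2 with reporter transcription units. Step two: 24 h chemical exposure. Step three: RNA extraction, RT-PCR, labelled fragment analysis by capillary electrophoresis; DMSO serves as baseline.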

[9] = ATG_BRE_CIS: Attagene CIS-FACTORIAL HepG2 Assay for human Bone Morphogenetic Protein (BMP) Response Element (BRE) (AID 2282933); conditions: HepG2 BMP response element reporter, Attagene transcription factor profiling; actives raise or lower the signal
In short: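 Fluorescence-labelled reporter cDNA fragments, separated by capillary electrophoresis, gave the signal for this component of a 52-readout multiplex. HepG2 cells were transfected, exposed to chemicals for 24 h, and compared with DMSO using bidirectional fitting.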

[10] = target: Retinoic acid receptor alpha (Homo sapiens) (UniProt P10276); assay: ATG_DR5_RAR_CIS: Attagene CIS-FACTORIAL HepG2 Assay for human Retinoic Acid Receptor Alpha (RARE), DR5 submotif (AID 2282934); conditions: HepG2 Attagene cis-factorial RARE DR5 reporter, mRNA; actives raise or lower the signal
In short: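 Reporter transcripts from a DR5-regulated unit, measured via RT-PCR plus capillary electrophoresis, reflect endogenous RAR activity in transiently transfected human HepG2 liver cells. Exposure lasted 24 h; gain or loss of signal scored against DMSO.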

[11] = target: Transcription factor E2F1 (Homo sapiens) (UniProt Q01094); assay: ATG_E2F_CIS: Attagene CIS-FACTORIAL HepG2 Assay for human E2F Transcription Factor 1 (AID 2282935); conditions: HepG2 Attagene cis-reporter, E2F reporter RNA transcripts; actives raise or lower the signal
In short: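 Total RNA from 24 h-treated, reporter-transfected HepG2 cells undergoes DNase I treatment, oligo(dT) reverse transcription, PCR and 6-FAM primer extension before capillary electrophoresis.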

[12] = ATG_E_Box_CIS: Attagene CIS-FACTORIAL HepG2 Assay for human Enhancer Box (E-box) (AID 2282936); conditions: HepG2 E-box cis-reporter transcription, actives raise or lower the signal
In short: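 DMSO served as negative control and baseline for bidirectional fitting. Human hepatoma HepG2 cells, transiently transfected with cis-reporter constructs, were dosed 24 h; reporter mRNA read by RT-PCR and capillary electrophoresis.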

[13] = ATG_M_61_CIS: Attagene CIS-FACTORIAL HepG2 Assay for M61 Transcription Factor (Internal Marker) (AID 2282937); conditions: HepG2 Attagene CIS-FACTORIAL M61 internal marker reporter; actives raise or lower the signal
In short: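 Multiplexed reporter mRNA assay, HepG2 human hepatoma cells, 24 h treatment. Signal: FAM-labelled, HpaI-digested RT-PCR fragments by CE. Fit: bidirectional, baseline DMSO.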

[14] = ATG_EGR_CIS: Attagene CIS-FACTORIAL HepG2 Assay for human Early Growth Response 1 (EGR1) (AID 2282938); conditions: HepG2 Attagene CIS-FACTORIAL EGR reporter mRNA; actives raise or lower the signal
In short: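 Multiplexed cis-reporter system in human hepatoma HepG2 cells, transiently transfected. Cells are dosed for 24 h; reporter transcripts are amplified, fluorescently tagged and sized by capillary electrophoresis, with DMSO as negative control.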

[15] = ATG_M_19_CIS: Attagene CIS-FACTORIAL HepG2 Assay for M19 Transcription Factor (Internal Marker) (AID 2282939); conditions: HepG2 Attagene CIS-FACTORIAL M19 internal marker reporter; actives raise or lower the signal
In short: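 HepG2, MRTU transient transfection, 24 h dosing. Total RNA → RT-PCR → 6-FAM primer extension → HpaI digest → CE fluorescence. Bidirectional curve fit, DMSO negative control.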

[16] = ATG_ERE_CIS: Attagene CIS-FACTORIAL HepG2 Assay for Estrogen Response Element (ERE) (AID 2282940); conditions: HepG2 ERE cis-reporter, Attagene RNA transcript; actives raise or lower the signal
In short: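 After a 24 h chemical treatment, RNA from reporter-transfected HepG2 cells is reverse-transcribed, PCR-amplified and fluorescently labelled. Fragments separated by capillary electrophoresis give reporter signal; DMSO serves as negative control.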

[17] = ATG_Ets_CIS: Attagene CIS-FACTORIAL HepG2 Assay for human Erythroblast Transformation Specific (ETS) (AID 2282941); conditions: HepG2 ETS cis-reporter transcription, actives raise or lower the signal
In short: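 Human HepG2 hepatoma cells were transiently transfected with promoter-driven reporter constructs and treated for 24 hours. Reporter transcripts were quantified by RT-PCR with fluorescent primer extension; bidirectional curve fitting used DMSO as reference.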

[18] = target: Hepatocyte nuclear factor 3-beta (Homo sapiens) (UniProt Q9Y261); assay: ATG_FoxA2_CIS: Attagene CIS-FACTORIAL HepG2 Assay for human Forkhead box A2 (FOXA2) (AID 2282942); conditions: HepG2 cis-reporter transcription factor activity, 24 h; actives raise or lower the signal
In short: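 Multiplexed cis-element reporter assay in transiently transfected HepG2. Twenty-four hours post-dosing, RNA was reverse-transcribed, amplified, FAM-labelled, HpaI-digested and separated by CE. Activity gain or loss relative to DMSO.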

[19] = ATG_FoxO_CIS: Attagene CIS-FACTORIAL HepG2 Assay for human Forkhead box O (FoxO) (AID 2282943); conditions: HepG2 Attagene cis-reporter, FoxO element, mRNA; actives raise or lower the signal
In short: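 Endogenous transcription factor activity read from multiplexed cis-promoter reporter transcripts in transiently transfected HepG2, 24 h after dosing. Reporter RNA measured via RT-PCR plus capillary electrophoresis of FAM-labeled products; gain or loss relative to DMSO.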

[20] = ATG_GATA_CIS: Attagene CIS-FACTORIAL HepG2 Assay for human GATA Binding Protein (AID 2282944); conditions: HepG2 GATA cis-element reporter, Attagene multiplex mRNA; actives raise or lower the signal
In short: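 Cells: HepG2, transiently transfected with cis-regulated reporter transcription units. Exposure: 24 h. Detection: RT-PCR plus capillary electrophoresis of FAM-labeled fragments. Analysis: bidirectional, DMSO as baseline.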

Measured: outcome

Sequence of Retinoic acid receptor alpha (Homo sapiens) (P10276 whole entry, looked up): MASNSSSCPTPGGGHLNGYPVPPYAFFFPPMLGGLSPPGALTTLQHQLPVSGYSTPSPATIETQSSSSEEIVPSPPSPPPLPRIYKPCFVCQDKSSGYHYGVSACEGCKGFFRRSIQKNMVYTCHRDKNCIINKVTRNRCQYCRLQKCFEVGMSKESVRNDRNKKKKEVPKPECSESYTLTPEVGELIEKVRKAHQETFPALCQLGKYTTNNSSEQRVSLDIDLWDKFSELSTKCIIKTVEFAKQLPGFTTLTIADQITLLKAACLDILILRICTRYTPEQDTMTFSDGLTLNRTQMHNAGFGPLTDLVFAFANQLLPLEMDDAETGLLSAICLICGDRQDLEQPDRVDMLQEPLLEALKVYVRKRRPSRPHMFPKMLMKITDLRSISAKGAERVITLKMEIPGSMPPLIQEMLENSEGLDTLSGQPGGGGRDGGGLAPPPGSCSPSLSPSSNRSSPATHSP
Sequence of Transcription factor E2F1 (Homo sapiens) (Q01094 whole entry, looked up): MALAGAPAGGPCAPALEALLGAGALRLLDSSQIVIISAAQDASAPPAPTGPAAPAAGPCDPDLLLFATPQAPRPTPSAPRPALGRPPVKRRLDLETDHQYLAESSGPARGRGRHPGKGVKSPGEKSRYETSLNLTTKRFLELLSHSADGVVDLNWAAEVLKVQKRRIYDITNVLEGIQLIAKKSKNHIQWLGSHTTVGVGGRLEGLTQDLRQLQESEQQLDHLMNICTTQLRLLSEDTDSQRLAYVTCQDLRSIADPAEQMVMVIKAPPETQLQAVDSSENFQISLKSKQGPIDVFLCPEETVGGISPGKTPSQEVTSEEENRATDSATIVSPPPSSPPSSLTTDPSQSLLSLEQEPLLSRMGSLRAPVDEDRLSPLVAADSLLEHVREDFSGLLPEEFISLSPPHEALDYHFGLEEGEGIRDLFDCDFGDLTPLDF
Sequence of CCAAT/enhancer-binding protein beta (Homo sapiens) (P17676 whole entry, looked up, the tested form may be a part): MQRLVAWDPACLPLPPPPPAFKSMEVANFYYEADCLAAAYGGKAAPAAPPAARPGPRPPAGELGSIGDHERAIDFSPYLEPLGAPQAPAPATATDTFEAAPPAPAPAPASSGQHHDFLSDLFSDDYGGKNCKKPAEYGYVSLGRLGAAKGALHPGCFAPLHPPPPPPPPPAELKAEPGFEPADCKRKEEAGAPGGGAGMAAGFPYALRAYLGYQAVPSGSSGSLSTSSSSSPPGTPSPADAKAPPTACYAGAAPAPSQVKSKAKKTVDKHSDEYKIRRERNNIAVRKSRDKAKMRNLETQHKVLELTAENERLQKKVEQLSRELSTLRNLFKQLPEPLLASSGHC
Sequence of Aryl hydrocarbon receptor (Homo sapiens) (P35869 whole entry, looked up): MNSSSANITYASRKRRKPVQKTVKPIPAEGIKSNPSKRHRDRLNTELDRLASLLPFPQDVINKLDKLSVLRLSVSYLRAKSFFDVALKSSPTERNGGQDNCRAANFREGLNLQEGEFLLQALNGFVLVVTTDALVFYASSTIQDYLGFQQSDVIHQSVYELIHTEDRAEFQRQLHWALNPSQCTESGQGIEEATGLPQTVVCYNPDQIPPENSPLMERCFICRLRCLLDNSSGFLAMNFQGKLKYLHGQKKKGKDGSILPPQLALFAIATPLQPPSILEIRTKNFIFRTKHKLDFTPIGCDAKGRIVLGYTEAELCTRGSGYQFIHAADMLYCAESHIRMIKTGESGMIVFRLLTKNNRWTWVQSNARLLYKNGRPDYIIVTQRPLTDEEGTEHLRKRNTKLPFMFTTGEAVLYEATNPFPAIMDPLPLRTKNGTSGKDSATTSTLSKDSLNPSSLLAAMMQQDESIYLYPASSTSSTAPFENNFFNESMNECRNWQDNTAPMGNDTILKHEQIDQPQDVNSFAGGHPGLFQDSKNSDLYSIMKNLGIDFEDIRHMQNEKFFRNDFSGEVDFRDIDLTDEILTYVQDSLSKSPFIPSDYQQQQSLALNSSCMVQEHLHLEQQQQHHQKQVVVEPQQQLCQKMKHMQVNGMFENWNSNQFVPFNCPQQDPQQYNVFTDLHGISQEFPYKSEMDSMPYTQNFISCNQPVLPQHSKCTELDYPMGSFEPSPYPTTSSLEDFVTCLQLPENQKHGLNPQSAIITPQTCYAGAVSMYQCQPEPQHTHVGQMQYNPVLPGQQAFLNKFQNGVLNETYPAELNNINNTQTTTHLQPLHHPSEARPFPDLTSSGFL
Sequence of Hepatocyte nuclear factor 3-beta (Homo sapiens) (Q9Y261 whole entry, looked up): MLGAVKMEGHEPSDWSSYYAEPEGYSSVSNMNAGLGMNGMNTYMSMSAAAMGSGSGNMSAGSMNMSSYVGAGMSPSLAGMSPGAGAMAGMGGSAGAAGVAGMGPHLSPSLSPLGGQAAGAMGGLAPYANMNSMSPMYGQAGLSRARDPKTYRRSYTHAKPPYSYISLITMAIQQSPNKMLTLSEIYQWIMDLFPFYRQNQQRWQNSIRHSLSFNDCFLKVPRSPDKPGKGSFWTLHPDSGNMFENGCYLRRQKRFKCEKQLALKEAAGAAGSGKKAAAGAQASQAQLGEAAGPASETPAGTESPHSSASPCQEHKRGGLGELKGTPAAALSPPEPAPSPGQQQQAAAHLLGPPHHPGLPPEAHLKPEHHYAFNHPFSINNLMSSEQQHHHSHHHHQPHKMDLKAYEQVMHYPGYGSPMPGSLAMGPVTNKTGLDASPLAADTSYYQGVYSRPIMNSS

C#CC(O)CCC (stereo not given)
inactive: [1] | [2] | [3] | [4] | [5] | [6] | [7] | [8] | [9] | [10] | [11] | [12] | [13] | [14] | [15] | [16] | [17] | [18] | [19] | [20]

O=C(O)C(F)(F)C(F)(F)C(F)(F)OC(F)(F)F
inactive: [1] | [2] | [3] | [4] | [5] | [6] | [7] | [8] | [9] | [10] | [11] | [12] | [13] | [14] | [15] | [16] | [17] | [18] | [19] | [20]

COc1ccccc1C=O
inactive: [1] | [2] | [3] | [4] | [5] | [6] | [7] | [8] | [9] | [10] | [11] | [12] | [13] | [14] | [15] | [16] | [17] | [18] | [19] | [20]

Cc1cccc(C)n1
inactive: [1] | [2] | [3] | [4] | [5] | [6] | [7] | [8] | [9] | [10] | [11] | [12] | [13] | [14] | [15] | [16] | [17] | [18] | [19] | [20]
